# From PubChem
# VP16 counter: VP16 counterscreen qHTS for inhibitors of ROR gamma transcriptional activity. Drosophila S2 Gal4-VP16 UAS-luciferase, luminescence, 20 h. Potency, µM (titrated, usually from 53.6 µM), usual class: inhibitors. 310,000 tested, 3.5% active;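 further: Gal4-VP16 expression switched on by copper sulfate through the metallothionein promoter; nearly all actives have a fitted effect of over 50% in size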
# RORgamma inh: qHTS for inhibitors of ROR gamma transcriptional activity | Nuclear receptor ROR-gamma (Mus musculus), P51450 | Drosophila S2 Gal4-RORgamma UAS-luciferase reporter, 20 h | Potency, µM (titrated, usually from 53.6 µM), hits mostly inhibitors | 310,000 tested, 5.4% active; further: nearly all actives have a fitted effect of over 60% in size
#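 Compounds are pin-transferred onto Drosophila Schneider cells expressing a copper-inducible Gal4–ROR gamma transactivation domain fusion. After 1 hr, copper sulfate is added to 700 uM final; luciferase is read 20 hr later.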
# 12-LOX inh: Primary qHTS assay for inhibitors of human arachidonate 12S-lipoxygenase (ALOX12): Round 2 | purified 12hLO, xylenol orange hydroperoxide absorbance | AID 1671190, 2021 | Polyunsaturated fatty acid lipoxygenase ALOX12 (Homo sapiens), P18054 | 580,000 tested, 1.1% active | Potency, µM (series often up to 108 µM), actives largely listed as inhibitors
# Target sequence (P18054 whole entry, looked up): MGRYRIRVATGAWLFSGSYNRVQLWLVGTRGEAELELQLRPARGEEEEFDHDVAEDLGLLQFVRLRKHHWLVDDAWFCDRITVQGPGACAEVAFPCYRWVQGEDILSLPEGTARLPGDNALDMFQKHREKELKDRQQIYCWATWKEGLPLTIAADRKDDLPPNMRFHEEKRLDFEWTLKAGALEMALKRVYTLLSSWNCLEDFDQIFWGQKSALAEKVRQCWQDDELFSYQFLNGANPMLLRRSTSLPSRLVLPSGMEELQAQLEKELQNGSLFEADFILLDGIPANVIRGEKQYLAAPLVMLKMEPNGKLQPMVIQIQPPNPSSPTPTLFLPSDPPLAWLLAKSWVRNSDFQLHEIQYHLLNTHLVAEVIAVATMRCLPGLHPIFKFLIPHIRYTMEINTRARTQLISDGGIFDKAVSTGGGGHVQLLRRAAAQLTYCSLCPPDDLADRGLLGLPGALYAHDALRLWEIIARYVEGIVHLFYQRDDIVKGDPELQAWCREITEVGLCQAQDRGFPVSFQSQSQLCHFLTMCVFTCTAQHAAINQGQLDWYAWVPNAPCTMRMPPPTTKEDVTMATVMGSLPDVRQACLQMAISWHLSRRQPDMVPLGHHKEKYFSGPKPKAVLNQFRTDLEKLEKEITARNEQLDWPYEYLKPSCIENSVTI
#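 Purified human 12hLO at 150 nM in 25 mM Hepes, 0.01% Triton X-100, pH 7.0, preincubated 15 min at room temperature with compound. Reaction started with 40 uM arachidonic acid, 30 min at room temperature. Hydroperoxide measured by Fe-xylenol orange, 573/405 nm absorbance ratio.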
# DT40 TDP1 CPT: qHTS for Inhibitors of human tyrosyl-DNA phosphodiesterase 1 (TDP1): qHTS in cells in presence of CPT; 420,000 tested, 12% active; Potency, µM (titrated, usually from 46.2 µM), usual class: inhibitors; chicken DT40 Tdp1-/-;hTDP1 cells + 20 nM CPT, ATP luminescence, 48 h; further: nearly all actives have a fitted effect of over 55% in size
#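 Chicken DT40 Tdp1-/- cells complemented with human TDP1, 400 cells/well, exposed to compounds plus 20 nM camptothecin for at least 48 h at 37 C; viability read as ATP content by CellTiter-Glo luminescence.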
# TDP1 cell noCPT: qHTS for Inhibitors of human tyrosyl-DNA phosphodiesterase 1 (TDP1): qHTS in cells in absence of CPT. DT40 Tdp1-/- hTDP1 cells, no CPT, ATP luminescence, 48 h. Potency, µM (highest dose often 46.2 µM), actives largely listed as inhibitors. 420,000 tested, 15% active. AID 686978, 2013; further: nearly all actives have a fitted effect of over 55% in size
#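 Growth of hTDP1-complemented DT40 Tdp1-knockout cells is measured by ATP luminescence after at least 48 hr compound exposure at 37 °C, with DMSO substituting for the 20 nM CPT used in the parallel screen.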
# ELG1 DNA repair: qHTS screen for small molecules that inhibit ELG1-dependent DNA repair in human embryonic kidney (HEK293T) cells expressing luciferase-tagged ELG1. Potency, µM (series often up to 46.1 µM), usual class: inhibitors. 330,000 tested, 2.3% active. HEK293T ELG1-luciferase reporter, luminescence, 16 h; DNA damage induced by 5-fluorouridine; further: nearly all actives have a fitted effect of over 55% in size
#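 Reporter activity after DNA damage by 5-fluorouridine is monitored. Compound-treated cells incubate 16 hr at 37 °C, then ONE-Glo is added for 30 min before luminescence reading.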
# A number is an active result; - = inactive; ? = inconclusive; . = no result shown; [ ] = another dose, or the depositor's remark. Rows were chosen to be rich in hits. Some 15% of all compounds tested hit in one or more screens of this group. The call rests on the fitted dose curve; in most records, active means well fitted curve in the direction sought with a large enough effect; inconclusive means small, poorly fitted or top-dose-only effect, or another doubt; inactive means no such curve, though single readings can be large; an effect the other way counts as inactive or inconclusive.
SMILES,VP16 counter,RORgamma inh,12-LOX inh,DT40 TDP1 CPT,TDP1 cell noCPT,ELG1 DNA repair
COc1cc2c(cc1NC(=O)C(C)Oc1ccc(Cl)cc1Cl)oc1ccccc12 (configuration not stated),.,.,-,-,-,.
COc1ccc(OC)c(-c2csc(NC(=O)c3ccc4c(c3)OCO4)n2)c1,-,-,-,?,15µM,-
COc1ccc(CCNC(=O)c2cnn(-c3ccc(F)cc3)c2C2CCN(C(=O)OC(C)(C)C)CC2)c(OC)c1,.,.,-,?,13µM,.
COc1cccc(-n2nnnc2SCC(=O)Nc2cccc(NC(C)=O)c2)c1,-,-,-,-,-,?
CC(=O)c1ccc(N2CCN(C(=O)CCS(=O)(=O)c3ccc4c(c3)CCN4C(C)=O)CC2)cc1,?,-,-,20.6µM,?,?
COc1cccc(NC(=O)c2cc3cccc(OC)c3o/c2=N\O)c1,-,-,.,.,.,?
CC(Oc1ccc(-n2cnnn2)cc1)C(=O)Nc1ccccc1Sc1ccccc1 (configuration not stated),.,.,-,.,.,.
Cc1csc(NC(=O)CCc2ncc(-c3ccccc3)o2)n1,.,.,-,.,.,.
CC(=O)Nc1ccc(Nc2nc(C)nc3c2oc2ccccc23)cc1,-,-,-,?,?,?
Cc1ccc(C)c(NC(=O)CN(C)C(=O)c2ccc(-c3cccc(C(F)(F)F)c3)o2)c1,.,.,-,?,15µM,-
COc1ccc(NC(=O)C2CCCN(CCCc3ccccc3)C2)cc1OCC(C)C (configuration not stated),-,-,?,7.3µM,5.2µM,-
CCN(c1ccccc1)S(=O)(=O)c1ccc(Cl)c(NC(=O)CN2C(=O)NC3(CCCC3)C2=O)c1,-,-,-,?,18µM,-
Cc1ccc(C(c2nnnn2C2CCCC2)N2c3ccccc3CC2C)cc1 (configuration not stated),?,?,-,?,18µM,-
Cc1nc(SCC(=O)Nc2ccc3c(c2)OCCO3)c2oc3ccccc3c2n1,-,-,-,-,?,-
CCN(CC)c1cc(C)c2cc(NC(=O)c3ccc(F)cc3Cl)ccc2n1,.,.,-,?,?,.
CCOc1ccc(C(=O)Nc2c(C(=O)N3CCN(c4ccccc4F)CC3)oc3ccccc23)cc1,.,.,-,?,-,.
CC(=O)c1c(C)[nH]c(C(=O)OC(C)C(=O)c2ccc(F)cc2)c1C (configuration not stated),.,.,-,.,.,.
Cc1ccc(C=Nc2ccc(N(C)C)cc2)o1,?,?,-,5.2µM,2.1µM,?
O=C(NN=Cc1ccc(Cl)cc1Cl)c1ccccc1,.,.,?,-,?,.
CCNC(=O)[C@@H]1C[C@H](NC(=O)c2cc(C)nn2C)CN1C(=O)c1cc[nH]c1,.,.,-,.,.,.
CCOC(=O)[C@]12CCCC=C1N(Cc1ccccc1)C(=O)[C@H](CC(=O)N1CCOCC1)C2,.,.,-,-,-,.
OC1(c2cccc(F)c2)CCN(Cc2ccncc2)CC1,-,-,-,-,-,-
CC(=O)Nc1ccc(/C=C/c2ccnc3ccccc23)cc1,.,.,.,16µM,11µM,.
CCOC(=O)c1c(S(=O)(=O)N2CCCC(C(=O)N(C)Cc3ccccc3)C2)c(C)n(C)c1C (configuration not stated),.,.,-,11.6µM,?,.
COc1cc(-c2nnc(SCC(=O)NC(C)c3ccc4c(c3)CCCC4)o2)cc(OC)c1OC (configuration not stated),.,.,-,.,.,.
SMILES,VP16 counter,RORgamma inh,12-LOX inh,DT40 TDP1 CPT,TDP1 cell noCPT,ELG1 DNA repair
COc1ccc2c(CNCc3cccs3)c(C(=O)O)n(Cc3ccc(F)cc3)c2c1,.,.,-,18µM,9.2µM,.
COc1ccc(-c2csc(NC(=S)NC(=O)/C=C/c3ccccc3)n2)cc1Br,-,-,-,?,23µM,-
COc1ccc(NC(=O)c2cc(-c3ccc[nH]3)n[nH]2)c(OC)c1,.,.,-,.,.,.
NS(=O)(=O)c1cc(C(=O)OCC(=O)Nc2ccc(Cl)cc2[N+](=O)[O-])ccc1Cl,-,-,-,-,-,-
COC(=O)c1cc2occc2n1Cc1cccc(OC)c1,.,.,-,.,.,.
O=C(COc1ccccc1)Nc1c(C(=O)N2CCN(c3ccc(F)cc3)CC2)oc2ccccc12,.,.,-,?,?,.
CCCC(=O)N1CCN(c2ccc(NC(=O)C(C)(C)C)cc2)CC1,-,-,-,-,-,-
Cc1ccccc1-n1nnnc1Sc1nnnn1-c1ccccc1,?,?,-,11.6µM,8.2µM,?
Cn1c(=O)c2c(nc(N/N=C/c3cccnc3)n2Cc2ccccc2)n(C)c1=O,-,-,-,12µM,26µM,?
O=C(Nc1nccs1)C1CC(=O)N(Cc2ccccn2)C1 (configuration not stated),.,.,-,.,.,.
O=C(CSCc1ccc(F)cc1)Nc1ccccc1C(=O)N1CCOCC1,-,-,-,-,-,-
Cc1cc(F)ccc1S(=O)(=O)N1CCCCC1CCNC(=O)C(=O)NCc1ccccn1 (configuration not stated),.,.,-,?,16µM,-
O=C(N/N=C/c1cn(-c2ccccc2)nc1-c1cc2ccccc2o1)c1ccncc1,4.47µM,2.82µM,-,25.9µM,18.4µM,?
CCCCC1CC(CSC(=N)N)OC1=O (configuration not stated),-,-,?,?,?,-
CCOCCCNC(=O)C(c1ccc(OC)cc1)N(Cc1cccs1)C(=O)c1ccc(NC(C)=O)cc1 (configuration not stated),.,.,-,8.2µM,12µM,.
CCOc1ccc(S(=O)(=O)Nc2ccccc2C(=O)N(C)C2CCN(C)CC2)cc1,.,.,-,-,-,-
CCc1ccc(NC(=O)Cn2cnc3sc(C)c(S(=O)(=O)N4CCN(c5ccccc5OC)CC4)c3c2=O)cc1,.,.,-,?,16.4µM,.
O=C(Cc1c[nH]c2ccccc12)Nc1ccc(F)c(F)c1,.,.,-,.,.,.
CCCc1ccc(-c2cc(C(=O)NCc3cnn(C)c3)c3ccccc3n2)cc1,.,.,-,.,.,.
COc1ccc(Nc2nnc(SCC(=O)c3cc(C)n(CC4CCCO4)c3C)s2)cc1 (configuration not stated),-,-,-,18µM,?,?
CN(C)C(=O)C1CN(C(=O)c2ccccc2OC(F)(F)F)CC12CCOCC2 (configuration not stated),.,.,-,.,.,.
CNc1nc2c(c(C(=O)N3CCCC3)n1)CN(C(=O)C(C)n1cc(C)cn1)CC2 (configuration not stated),.,.,-,.,.,.
